We go through eight compounds from PubChem BioAssay (NCATS).

For test [1], the target named is Cytochrome P450 3A4 (Homo sapiens) (UniProt P08684). Nature of the test: qHTS Assay for Activators of Cytochrome P450 3A4 (AID 885). Also: nearly all actives have a fitted effect of over 65% in size. In short, it runs like this:
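Activators are scored by enhanced luminescence from CYP3A4 conversion of luciferin-PPXE (25uM, equal to KM) to luciferin, after 60 min at RT with an NADPH-regenerating system.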
For orientation: Quantitative high-throughput screening tests each substance at several concentrations.

A short description of test [2]: Confirmation and Secondary Assay for Modulators of Hemoglobin Beta Chain Splicing at IVS2 654 locus (AID 910).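 Also: HeLa cells stably carrying EGFP split by mutant beta-globin IVS2-654 intron; per-well total GFP intensity by laser scanning cytometry after 2-day treatment; % of control where 0% means no effect.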 In short, it runs like this:
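Readout: per-well total peak green fluorescence (488 nm ex, 500–520 nm em) from objects 5–250 µm, reflecting correct splicing of an EGFP-654 reporter. Compounds were applied for 2 days at 37 °C to overnight-plated HeLa EGFP-654 cells; controls were DMSO and 500 nM IVS2-654 PNA.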

Test [3] can be described thus: Confirmation and Secondary Assay for Modulators of Hemoglobin Beta Chain Splicing at IVS2 705 locus (AID 930).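 Also: HeLa cells stably expressing the EGFP-705 splicing reporter; % of control where 0% means no effect.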 In short, it runs like this: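 Restored EGFP fluorescence after 2-day compound exposure reports splicing correction in IVS2-705 EGFP reporter HeLa cells; positive control was 500 nM splice-blocking PNA oligo. Signal measured as well total peak GFP intensity (488 nm excitation).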

Test [4] concerns the target Ubiquitin carboxyl-terminal hydrolase 1 (Homo sapiens) (UniProt O94782). Kind of test: Inhibitors of USP1/UAF1: Pilot qHTS (AID 504865).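 Also: rhodamine fluorescence freed from ubiquitin-rhodamine substrate followed over time; top concentration of the series differs between compounds; % is scaled to controls: 0 for no effect and ±100 for the full control effect; nearly all actives have a fitted effect of over 35% in size.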 In a few lines:
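Enzyme-free wells gave the negative control, while test wells held 1nM USP1/UAF1 preincubated with compound for 15 min at room temperature. Ub-Rho at 150nM final started the reaction, and fluorescence at 480/540 nm was recorded kinetically.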

Test [5] concerns the target Rap guanine nucleotide exchange factor 3 (Homo sapiens) (UniProt O95398). Nature of the test: Confirmatory qHTS for antagonist of cAMP-regulated guanine nucleotide exchange factor 3 (EPAC1) (AID 1645880). Also: nearly all actives have a fitted effect of over 55% in size. Also: potency is read from the fitted curve at half-maximal effect.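 As to activity, negative = inhibition: plate controls were DMSO only for no effect and full effect of the ATA control for full effect.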 The following applies: EPAC1 Rap1B-BODIPY-GDP exchange, fluorescence; activity, negative = inhibition: at 115 µM (top of the series). In a few lines:
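Released BODIPY-GDP fluoresces less than Rap1-bound BODIPY-GDP; the signal is followed at 480/540 nm at 5-min intervals over 30 min, after 5 min at room temperature. Reactions contain 100 nM EPAC1, 250 nM RAP1B-BODIPY-GDP and 50 uM GDP; results are normalized to ATA and DMSO.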

For test [6] the target is unchanged. Nature of the test: Confirmatory qHTS for agonist of cAMP-regulated guanine nucleotide exchange factor 3 (EPAC1) (AID 1645881). Also: nearly all actives have a fitted effect of over 75% in size. Also: potency is read from the fitted curve at half-maximal effect.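 As to activation: EPAC1 catalysed release of BODIPY-GDP from Rap1B seen as fluorescence loss; 100% = effect of cAMP agonist control.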
Test [7] concerns the target Rap guanine nucleotide exchange factor 4 (Homo sapiens) (UniProt Q8WZA2). Kind of test: Confirmatory qHTS for agonist of cAMP-regulated guanine nucleotide exchange factor 4 (EPAC2) (AID 1645884).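 Also: nucleotide exchange releases bodipy-GDP from Rap1 and this lowers its fluorescence; nearly all actives have a fitted effect of over 65% in size.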 Also: potency is read from the fitted curve at half-maximal effect.
The target is the same in test [8]. Kind of test: Confirmatory qHTS for antagonist of cAMP-regulated guanine nucleotide exchange factor 4 (EPAC2) (AID 1645885). Also: nearly all actives have a fitted effect of over 25% in size. Also: potency is read from the fitted curve at half-maximal effect.
In test [9] the target is Lysosomal acid glucosylceramidase (Homo sapiens) (UniProt P04062). Nature of the test: Glucocerebrosidase-p2 (AID 348; in the data active = potency below about 10 µM; also: potency is read from the fitted curve at half-maximal effect). The following applies: purified GBA, blue fluorogenic substrate, 40 min. In short, it runs like this:
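Normal human glucocerebrosidase (0.2 nM) with blue fluorogenic substrate (80 uM final) in citrate/phosphate pH 5.9 with 10mM sodium taurocholate, 0.01% tween-20; 40 min RT, NaOH/glycine stop; fluorescence Ex 365/Em 440; AC50 from a titration from 0.6 nM upwards.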

The nature of test [10]: AP1 Signaling Pathway (AID 357; active = well fitted curve in either direction with a large enough effect, not every such curve was filed as active; also: % is scaled to controls: 0 for no effect and ±100 for the full control effect). The following applies: ME-180 (cervical carcinoma) AP-1-bla reporter, EGF-induced, beta-lactamase ratio, 5 h; at 7.69 µM (top of the series) unless noted. In short, it runs like this: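 Modulation of EGF-driven AP-1 transcription was assessed with a beta-lactamase reporter in ME-180 cells. Compound and EC50 EGF were co-incubated 5 hours at 37 °C before 2.5-hour CCF4 loading at room temperature and dual-emission reading.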

The nature of test [11]: NFAT Signaling Pathway (AID 444; active = well fitted curve in either direction with a large enough effect, not every such curve was filed as active;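 also: carbachol stimulus at about its EC50 of 1 µM final; % is scaled to controls: 0 for no effect and ±100 for the full control effect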). The following applies: Jurkat NFAT-bla M1, carbachol, beta-lactamase ratio, 5 h; at 7.69 µM (top of the series) unless noted. In short, it runs like this: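 Read-out: CCF4 FRET ratio (460 nm/530 nm) after 1 h RT dye loading, used for %activity and AC50 from titration series. Cells: Jurkat NFAT-β-lactamase/M1 line, treated with compound plus 1 uM carbachol for 5 h, 37 °C.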

Test [12] can be described thus: Stat Signaling Pathway (AID 446; active = well fitted curve in either direction with a large enough effect, not every such curve was filed as active;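 also: ME-180 cervical cancer cells given 40 pM IL-6 alongside compound; SIE-controlled beta-lactamase reporter measured as 460/530 nm FRET emission ratio; % is scaled to controls: 0 for no effect and ±100 for the full control effect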). In a few lines: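 Emission at 460 and 530 nm (excitation 405 nm) reports SIE-controlled beta-lactamase in ME-180 cells. Cells received compound with 40 pM IL-6 for 5 hrs at 37 C; data scaled between 300 pM IL-6 and 125 nM JAK-inhibitor controls.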
Test [13] addresses Glucocorticoid receptor (Homo sapiens) (UniProt P04150). Kind of test: GR-GFP Redistribution (AID 450;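 active = compounds whose dose series gives a full or clear partial fitted curve of increased nuclear translocation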; also: potency is read from the fitted curve at half-maximal effect). Conditions: U2OS GR-GFP nuclear translocation, laser cytometry, 2 h.
Test [14] has the same target. Nature of the test: GR-EFC Redistribution (AID 451; calls by dose curve; also: potency is read from the fitted curve at half-maximal effect). The following applies: CHO-K1 GR-EFC translocation, beta-gal luminescence, 2 h. In a few lines: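 Translocation of GR-ED fusion to nuclear EA restores b-gal, read by luminescence after 1 h room-temperature detection. Engineered CHO-K1 biosensor cells, 1,000/well, exposed 2 h at 37 C to titrations up to 46 uM final.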

Test [15] addresses 3',5'-cyclic-AMP phosphodiesterase 4B (Homo sapiens) (UniProt Q07343). Kind of test: qHTS Assay for Inhibitors of PDE-IV (AID 607; active = well fitted activation curve with a large enough effect in the main read-out, with a control signal flat, not every such curve was filed as active; also: % of control where 0% means no effect). In short, it runs like this:
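The readout is membrane depolarisation from a cAMP-sensing CNG channel, detected with a potential dye at ex 535/em 590. Cells were HEK293-derived (endogenous PDE-IV) at 1000 cells/well, titrated up to 22.9 uM final.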

For test [16], the target named is Rap guanine nucleotide exchange factor 3 (Homo sapiens) (UniProt O95398). Nature of the test: Counterscreen qHTS for agonist of cAMP-regulated guanine nucleotide exchange factor 3 (EPAC1) (AID 1645889). Also: nearly all actives have a fitted effect of over 40% in size. Also: potency is read from the fitted curve at half-maximal effect. As to activation: % of control where 0% means no effect. In short, it runs like this:
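Rap1B-BODIPY-GDP 250 nM + GDP 50 uM; cpds 7-pt, final 9.74 nM–152 uM (activator mode) or from 7.32 nM upwards (inhibitor mode); RT; FI 480/540 nm at 5 and 30 min, then ± cAMP, reread.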
(Counterscreens check selectivity or assay interference.)

The target in test [17] is DNA dC->dU-editing enzyme APOBEC-3G (Homo sapiens) (UniProt Q9HC16). Kind of test: qHTS for inhibitors of Vif-A3G interactions: Validation (AID 588379). Also: 0% is about no effect. In a few lines:
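Yellow fluorescence (Ex 488, Em 500-530) of Vif-coexpressing HeLa A3G-eYFP cells, scanned by Acumen cytometer, reports blocked A3G degradation. Cells plated at 700/well overnight at 37 deg C before compound addition, then a further overnight compound incubation at 37 deg C.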

For test [18], the target named is Tumor susceptibility gene 101 protein (Homo sapiens) (UniProt Q99816). Nature of the test: qHTS Assay for Iinhibitors of HIV-1 Budding by Blocking the Interaction of PTAP/TSG101: Hit Validation (AID 651600). Also: nearly all actives have a fitted effect of over 70% in size. Also: potency is read from the fitted curve at half-maximal effect. In a few lines:
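Measuring PTAP–Tsg101 interaction by FP: protein at 10 uM and fluorescent peptide at 50 nM (final), buffer 10 mM HEPES pH 7.5 with 0.15 M NaCl, 3 mM EDTA, 0.1 mM TCEP, 0.01% Tween 20; 20 min incubation, r.t.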

The target of test [19] is Cytochrome P450 1A2 (Homo sapiens) (UniProt P05177). Kind of test: p450-cyp1a2 (AID 410; calls by dose curve; also: potency is read from the fitted curve at half-maximal effect). In a few lines: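 O-Demethylation of luciferin 6' methyl ether by human CYP1A2 is monitored as luciferase luminescence. Substrate sits at Km (100uM); enzyme is 20nM. Values are scaled to 57 uM furafylline as maximal inhibition.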
Test [20] addresses Mitogen-activated protein kinase 10 (Mus musculus) (UniProt Q61831). Kind of test: JNK3 AlphaScreen Assay (AID 530; active = well fitted curve in either direction with a large enough effect, not every such curve was filed as active;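 also: kinase came from lysate of stimulated human HepG2 cells; signal reports phosphorylation of biotinylated GST-cJun 1-79 at Ser73 with 10 µM ATP; % is scaled to controls: 0 for no effect and ±100 for the full control effect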). In a few lines: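 qHTS titrations with 15 min compound pre-incubation before adding ATP (10 uM final). Read-out: AlphaScreen of Ser73-phosphorylated biotin-GST-cJun using HepG2 lysate JNK3 activated by IL-1β and TNFα.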
In general terms: Alpha assays give light when donor and acceptor beads are brought close together.

The target of test [21] is Cytochrome P450 2C9 (Homo sapiens) (UniProt P11712). Nature of the test: qHTS Assay for Inhibitors and Substrates of Cytochrome P450 2C9 (AID 883). Also: potency is read from the fitted curve at half-maximal effect; nearly all actives have a fitted effect of over 60% in size. In a few lines: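 Turnover of Luciferin-H (100uM, KM) by 10nM human CYP2C9 was measured over 60 min at 37C with NADPH regeneration; inhibitors and some substrates reduce luminescence. Data normalized to sulphaphenazole 57uM.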

In test [22] the target is Cytochrome P450 2C19 (Homo sapiens) (UniProt P33261). Nature of the test: qHTS Assay for Inhibitors and Substrates of Cytochrome P450 2C19 (AID 899). Also: potency is read from the fitted curve at half-maximal effect; nearly all actives have a fitted effect of over 60% in size. In short, it runs like this: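 Reactions contain 5nM enzyme, 10uM Luciferin-H EGE (KM) and 50mM KPO4; compound preincubates 10 min at 37C, NADPH regeneration starts turnover for 60 min. Luminescence after detection reagent gives activity.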

Test [23] concerns the target Cytochrome P450 2D6 (Homo sapiens) (UniProt P10635). Nature of the test: qHTS Assay for Inhibitors and Substrates of Cytochrome P450 2D6 (AID 891). Also: potency is read from the fitted curve at half-maximal effect; nearly all actives have a fitted effect of over 60% in size. In short, it runs like this:
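Luminescent read-out of luciferin formed by 5 nM human CYP2D6 demethylating 30 uM Luciferin-ME EGE (Km level) over 60 min at room temperature after NADPH regeneration addition. Data normalized to full inhibition by 1.43 uM quinidine.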

Test [24] addresses Dual specificity protein kinase CLK4 (Homo sapiens) (UniProt Q9HAZ1). Kind of test: qHTS Assay for Inhibitors of CDC-like Kinase 4 (Kinase-Glo Assay) (AID 1770). Also: potency is read from the fitted curve at half-maximal effect; nearly all actives have a fitted effect of over 65% in size. In short, it runs like this:
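Clk4 25 nM, RS peptide 100 uM, ATP 1 uM, pH 7.5 Tris, 10 mM MgCl2, 2.5 mM DTT; 4.5 h RT; ATP depletion read by Kinase-Glo luminescence.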

Test [25] shares this target. Nature of the test: qHTS Assay for Inhibitors of CDC-like Kinase 4 (ADP-Glo Assay) (AID 1771). Also: potency is read from the fitted curve at half-maximal effect; nearly all actives have a fitted effect of over 70% in size. In short, it runs like this:
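Compounds are pin-transferred onto substrate mix (100 uM RS peptide, 1 uM ATP), then 25 nM Clk4 is added. After 1 hr at room temperature, ADP-Glo reagent runs 45 min, detection reagent 30 min, then luminescence is read.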

Test [26] shares this target. Kind of test: qHTS Assay for Inhibitors of CDC-like Kinase 4 (ADP-FP Assay) (AID 1795).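 Also: recombinant human CLK4 phosphorylating RS repeat peptide at 1 µM ATP; % is scaled to controls: 0 for no effect and ±100 for the full control effect; nearly all actives have a fitted effect of over 60% in size.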 In short, it runs like this: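 Kinase activity was followed as ADP output, converted from fluorescence polarization with a calibration curve. Reactions ran one hour at low ATP (1 uM) with RS peptide substrate.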

Values without a mark were called inactive. Inconclusive results are not listed. Calls of active or inactive are those of the source. Unless noted, calls follow the shape of the dose curve; as a rule, active = well fitted curve in the direction sought with a large enough effect; inconclusive = small, poorly fitted or top-dose-only effect, or another doubt; inactive = no such curve, though single readings can be large; an effect the other way counts as inactive or inconclusive. A value given as a limit tells only on which side of the number the result lay.

Sequence of Cytochrome P450 3A4 (Homo sapiens) (P08684 whole entry, looked up): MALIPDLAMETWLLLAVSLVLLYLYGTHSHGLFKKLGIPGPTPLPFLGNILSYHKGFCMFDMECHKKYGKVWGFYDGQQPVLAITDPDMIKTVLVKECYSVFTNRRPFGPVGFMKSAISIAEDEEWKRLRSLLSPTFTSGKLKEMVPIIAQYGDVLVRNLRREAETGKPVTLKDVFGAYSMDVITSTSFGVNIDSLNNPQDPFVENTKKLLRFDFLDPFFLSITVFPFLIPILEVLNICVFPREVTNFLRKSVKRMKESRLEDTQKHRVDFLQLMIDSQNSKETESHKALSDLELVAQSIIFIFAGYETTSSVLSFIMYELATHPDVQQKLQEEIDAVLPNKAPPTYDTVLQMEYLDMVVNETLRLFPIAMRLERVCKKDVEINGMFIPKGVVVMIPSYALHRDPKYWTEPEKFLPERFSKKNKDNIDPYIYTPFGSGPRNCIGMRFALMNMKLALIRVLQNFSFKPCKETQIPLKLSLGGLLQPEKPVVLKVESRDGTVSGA
Sequence of Rap guanine nucleotide exchange factor 4 (Homo sapiens) (Q8WZA2 whole entry, looked up): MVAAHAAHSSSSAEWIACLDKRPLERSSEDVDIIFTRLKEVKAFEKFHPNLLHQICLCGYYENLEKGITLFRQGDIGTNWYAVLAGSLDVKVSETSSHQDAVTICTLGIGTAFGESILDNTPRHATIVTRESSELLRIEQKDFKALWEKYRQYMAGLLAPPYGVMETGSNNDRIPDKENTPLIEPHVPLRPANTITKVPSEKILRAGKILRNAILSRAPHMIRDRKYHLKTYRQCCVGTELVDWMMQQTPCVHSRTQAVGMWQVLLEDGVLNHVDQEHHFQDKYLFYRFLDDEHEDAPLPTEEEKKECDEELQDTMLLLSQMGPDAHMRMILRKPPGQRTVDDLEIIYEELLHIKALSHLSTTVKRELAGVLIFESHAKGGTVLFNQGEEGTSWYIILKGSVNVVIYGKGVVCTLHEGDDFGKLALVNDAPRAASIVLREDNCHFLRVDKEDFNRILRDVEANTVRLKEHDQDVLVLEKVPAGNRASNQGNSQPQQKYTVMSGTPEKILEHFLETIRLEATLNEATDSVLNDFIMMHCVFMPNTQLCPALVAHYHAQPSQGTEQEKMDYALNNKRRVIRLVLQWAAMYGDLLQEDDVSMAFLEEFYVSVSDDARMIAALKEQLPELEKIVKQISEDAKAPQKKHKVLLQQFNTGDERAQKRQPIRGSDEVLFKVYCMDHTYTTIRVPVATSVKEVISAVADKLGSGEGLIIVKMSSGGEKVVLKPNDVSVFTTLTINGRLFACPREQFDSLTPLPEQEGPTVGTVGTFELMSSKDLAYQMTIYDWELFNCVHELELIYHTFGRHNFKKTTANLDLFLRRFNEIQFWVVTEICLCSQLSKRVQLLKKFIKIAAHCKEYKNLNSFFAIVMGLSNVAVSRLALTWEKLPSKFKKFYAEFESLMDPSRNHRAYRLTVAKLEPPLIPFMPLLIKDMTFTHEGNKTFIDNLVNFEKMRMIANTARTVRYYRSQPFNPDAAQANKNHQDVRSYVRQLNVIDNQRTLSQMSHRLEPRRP
Sequence of Glucocorticoid receptor (Homo sapiens) (P04150 whole entry, looked up, the tested form may be a part): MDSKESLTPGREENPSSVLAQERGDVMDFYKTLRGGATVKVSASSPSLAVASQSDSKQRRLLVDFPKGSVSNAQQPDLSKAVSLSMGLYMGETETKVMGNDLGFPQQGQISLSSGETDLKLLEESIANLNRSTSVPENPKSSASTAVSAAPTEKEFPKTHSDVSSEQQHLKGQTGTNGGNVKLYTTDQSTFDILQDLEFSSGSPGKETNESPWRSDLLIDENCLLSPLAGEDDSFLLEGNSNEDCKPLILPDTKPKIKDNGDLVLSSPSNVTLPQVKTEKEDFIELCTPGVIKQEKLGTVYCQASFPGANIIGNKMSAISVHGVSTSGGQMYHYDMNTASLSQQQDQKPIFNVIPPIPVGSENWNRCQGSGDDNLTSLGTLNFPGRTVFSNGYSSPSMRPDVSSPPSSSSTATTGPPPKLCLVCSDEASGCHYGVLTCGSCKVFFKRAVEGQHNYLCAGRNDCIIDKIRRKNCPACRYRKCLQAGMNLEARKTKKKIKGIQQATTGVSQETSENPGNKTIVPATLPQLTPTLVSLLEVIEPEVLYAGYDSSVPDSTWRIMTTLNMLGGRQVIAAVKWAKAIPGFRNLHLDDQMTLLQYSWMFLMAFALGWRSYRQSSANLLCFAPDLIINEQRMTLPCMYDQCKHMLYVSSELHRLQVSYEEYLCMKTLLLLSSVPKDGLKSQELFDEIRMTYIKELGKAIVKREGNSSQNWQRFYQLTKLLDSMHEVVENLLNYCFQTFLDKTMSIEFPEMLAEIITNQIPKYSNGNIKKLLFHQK
Sequence of Dual specificity protein kinase CLK4 (Homo sapiens) (Q9HAZ1 whole entry, looked up): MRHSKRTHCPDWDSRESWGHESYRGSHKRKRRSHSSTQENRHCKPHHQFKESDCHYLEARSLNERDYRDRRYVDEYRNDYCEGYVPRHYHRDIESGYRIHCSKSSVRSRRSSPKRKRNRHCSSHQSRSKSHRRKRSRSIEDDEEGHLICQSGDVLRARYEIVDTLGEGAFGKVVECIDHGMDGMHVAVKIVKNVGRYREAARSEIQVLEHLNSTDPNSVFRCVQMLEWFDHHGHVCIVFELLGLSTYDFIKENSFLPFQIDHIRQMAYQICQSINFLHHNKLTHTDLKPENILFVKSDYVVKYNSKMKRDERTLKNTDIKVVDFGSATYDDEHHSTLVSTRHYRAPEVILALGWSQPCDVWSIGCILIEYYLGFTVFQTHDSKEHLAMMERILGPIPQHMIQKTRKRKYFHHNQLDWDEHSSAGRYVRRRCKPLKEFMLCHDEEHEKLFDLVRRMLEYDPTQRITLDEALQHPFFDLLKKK
Sequence of Rap guanine nucleotide exchange factor 3 (Homo sapiens) (O95398 whole entry, looked up): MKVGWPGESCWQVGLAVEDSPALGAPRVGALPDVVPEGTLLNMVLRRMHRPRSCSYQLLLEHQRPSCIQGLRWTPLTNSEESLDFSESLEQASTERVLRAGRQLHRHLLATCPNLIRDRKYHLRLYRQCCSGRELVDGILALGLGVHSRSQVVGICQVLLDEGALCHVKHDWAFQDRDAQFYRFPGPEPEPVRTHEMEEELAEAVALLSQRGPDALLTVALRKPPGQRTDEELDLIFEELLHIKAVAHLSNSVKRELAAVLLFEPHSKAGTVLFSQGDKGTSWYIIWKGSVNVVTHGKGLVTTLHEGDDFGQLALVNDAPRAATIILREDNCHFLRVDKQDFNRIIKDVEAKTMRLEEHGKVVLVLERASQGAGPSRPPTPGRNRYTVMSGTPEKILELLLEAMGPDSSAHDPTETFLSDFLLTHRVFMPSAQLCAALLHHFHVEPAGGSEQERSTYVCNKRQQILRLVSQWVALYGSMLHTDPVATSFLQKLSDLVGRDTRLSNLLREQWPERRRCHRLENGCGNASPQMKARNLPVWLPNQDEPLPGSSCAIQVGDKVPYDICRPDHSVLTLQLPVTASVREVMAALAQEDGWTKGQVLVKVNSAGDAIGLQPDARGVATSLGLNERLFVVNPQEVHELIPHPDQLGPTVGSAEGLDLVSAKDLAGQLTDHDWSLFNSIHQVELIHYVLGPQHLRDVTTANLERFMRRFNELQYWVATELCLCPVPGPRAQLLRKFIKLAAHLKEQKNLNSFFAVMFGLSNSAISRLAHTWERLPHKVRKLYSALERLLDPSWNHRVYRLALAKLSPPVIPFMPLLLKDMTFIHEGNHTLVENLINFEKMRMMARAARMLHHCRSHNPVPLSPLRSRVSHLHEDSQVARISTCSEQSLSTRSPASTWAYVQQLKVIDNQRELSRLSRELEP
Sequence of 3',5'-cyclic-AMP phosphodiesterase 4B (Homo sapiens) (Q07343 whole entry, looked up): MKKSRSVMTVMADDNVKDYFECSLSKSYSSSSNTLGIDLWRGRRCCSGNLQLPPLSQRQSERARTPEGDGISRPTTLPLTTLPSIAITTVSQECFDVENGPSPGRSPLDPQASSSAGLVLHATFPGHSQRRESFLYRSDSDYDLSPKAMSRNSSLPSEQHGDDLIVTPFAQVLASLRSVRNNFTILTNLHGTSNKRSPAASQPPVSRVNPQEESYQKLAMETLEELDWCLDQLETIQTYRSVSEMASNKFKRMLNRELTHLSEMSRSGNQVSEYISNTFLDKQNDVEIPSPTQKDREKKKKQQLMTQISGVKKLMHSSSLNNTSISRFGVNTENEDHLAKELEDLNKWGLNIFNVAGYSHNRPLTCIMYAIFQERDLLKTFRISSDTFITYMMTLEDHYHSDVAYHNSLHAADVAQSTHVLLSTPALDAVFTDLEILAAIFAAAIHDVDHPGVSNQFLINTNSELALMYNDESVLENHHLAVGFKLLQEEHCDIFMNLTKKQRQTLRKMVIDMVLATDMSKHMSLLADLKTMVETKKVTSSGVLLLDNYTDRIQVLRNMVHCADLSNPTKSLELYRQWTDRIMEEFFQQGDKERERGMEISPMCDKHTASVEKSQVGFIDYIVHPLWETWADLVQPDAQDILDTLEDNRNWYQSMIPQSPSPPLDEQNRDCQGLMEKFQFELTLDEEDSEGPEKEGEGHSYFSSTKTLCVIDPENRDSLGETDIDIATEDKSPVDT
Sequence of DNA dC->dU-editing enzyme APOBEC-3G (Homo sapiens) (Q9HC16 whole entry, looked up): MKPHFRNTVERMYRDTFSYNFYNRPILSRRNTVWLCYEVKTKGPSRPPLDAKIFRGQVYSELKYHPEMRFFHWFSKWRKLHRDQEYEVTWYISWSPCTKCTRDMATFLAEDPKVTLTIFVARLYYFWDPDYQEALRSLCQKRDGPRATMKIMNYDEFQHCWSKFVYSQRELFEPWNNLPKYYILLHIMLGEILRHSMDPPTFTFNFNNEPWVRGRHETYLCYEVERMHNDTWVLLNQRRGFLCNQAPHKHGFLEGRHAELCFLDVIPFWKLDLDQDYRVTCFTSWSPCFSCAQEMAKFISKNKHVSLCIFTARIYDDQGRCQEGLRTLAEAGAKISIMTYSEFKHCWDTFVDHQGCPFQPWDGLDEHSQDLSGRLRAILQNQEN

For `CCOC(=O)C1(O)Oc2cc(OC)cc(OC)c2C(=O)C1c1ccccc1` (stereo unspecified), the compound was called inactive in [1]. Further, the Potency entry in test [2], in test [3], in [4], in [5], in [6] and in test [7] was “inactive” throughout. Further, the Potency entry in test [8] is “inactive”.
For the compound `O=c1cnc2cnc(OCc3ccccc3)nc2n1CCc1ccccc1`, the Potency in test [9] was over 11.4 µM; in test [13] it was over 9.22 µM; in test [14], over 46 µM; in test [8], 31.2 µM (active). For the same compound, the activity change, negative = inhibition is -5.47% in test [10] and -27.9% in [11]. For the same compound, in test [12], the compound was called inactive. The Potency result in [15], in [5], in [6] and in test [7] was “inactive” in each case.
Regarding `CC(C)Cn1c(SC(C)C(=O)NCC2CCCO2)nc2ccc(Cl)cc2c1=O` (stereo unspecified), the Potency result in [5], in test [6], in [7] and in test [16] was “inactive” each time. In test [8], the Potency was 5.36 µM (active).
For the compound `C=C1CCC(O)C/C1=C\C=C1/CCCC2(C)C1CCC2C(C)CCCC(C)C` (stereo unspecified), in test [17], the outcome was inactive. Also, the Potency in test [5] was 55.9 µM (active); in [8], 39.3 µM (active). The Potency entry in test [6] and in test [7] was “inactive” in each case.
For `CCNc1ccc2noc3c2c1C(=O)c1ccccc1-3`, the Potency in test [18] is 3.26 µM (active); in test [6], 100 µM (active); in [7], 100 µM (active); in test [8] it was 16.9 µM (active); in test [16], 22.4 µM (active). In addition, the Potency entry in test [5] is “inactive”.
Turning to `CC(C)=CCc1c(O)cc(O)c2c1O[C@H](c1ccccc1)CC2=O`, the Potency in test [19] was 0.316 µM (active); in [21], 3.16 µM (active); in test [22] it was 1 µM (active); in test [8], 39.3 µM (active). The Potency result in test [20], in test [5], in test [6] and in test [7] was “inactive” each time. Further, the result in test [1] and in test [17] was inactive.
As to `Cc1nc(Nc2ccc(S(=O)(=O)N3CCCCC3C)cc2)c2nnn(Cc3ccccc3)c2n1` (stereo unspecified), the Potency entry in [18], in test [5], in [6], in test [7], in [8] and in test [16] was “inactive” each time.
As to `COc1ccc2[nH]cc(CCNc3ncnc4ccc(-c5ccccc5OC)cc34)c2c1`, the Potency in [9] was over 11.4 µM; in test [19], 7.94 µM (active); in test [13], over 46 µM; in test [14] it was over 46 µM; in [21] it was 0.251 µM (active); in [23] it was 3.98 µM (active). Besides, the Potency in test [22] is 2 µM (active); in test [24], 25.1 µM (active); in [25], 25.1 µM (active). The activity change, negative = inhibition in [10] is -28.6%; in test [11], 20.2%. The compound was called inactive in test [12] and in [1]. For the same compound, the Potency entry in test [15], in test [26], in [4], in test [5], in test [6] and in [7] was “inactive” throughout. In [8], the Potency result is “inactive”.
